Several values for one entry are separate records, joined by “and”; a condition that tells them apart may be missing. Identical values can stand only once. Records with an inconclusive call do not appear. A structure can be active in one record and inactive in another. Activity calls are given as the source filed them. Unless noted, calls follow the shape of the dose curve; as a rule, active = well fitted curve in the direction sought with a large enough effect in the repeat runs; inconclusive = weak or mixed curves; inactive = no such curve, though single readings can be large; an effect the other way counts as inactive or inconclusive.
Experiments:
[1] = qHTS assay to identify aromatase inhibitors - cell viability counter screen (AID 743084); conditions: MCF-7 aro ERE viability, CellTiter-Fluor, 24 h; series mostly up to 70.3 µM;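 also: cells stimulated with testosterone during compound exposure; nearly all actives have a fitted effect of over 55% in size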; also: potency is read from the fitted curve at half-maximal effect
[2] = target: Aryl hydrocarbon receptor (Homo sapiens) (UniProt P35869); assay: qHTS assay to identify small molecule that activate the aryl hydrocarbon receptor (AhR) signaling pathway (AID 743085); conditions: HepG2 AhR-luc (HG2L7.5c1), luciferase, 24 h; series mostly up to 70.3 µM; also: nearly all actives have a fitted effect of over 15% in size; also: potency is read from the fitted curve at half-maximal effect;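 as to activation: HG2L7.5c1 human HepG2 liver cells with stably integrated DRE-driven firefly reporter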
Aryl hydrocarbon receptor (Homo sapiens), sequence (P35869 whole entry, looked up): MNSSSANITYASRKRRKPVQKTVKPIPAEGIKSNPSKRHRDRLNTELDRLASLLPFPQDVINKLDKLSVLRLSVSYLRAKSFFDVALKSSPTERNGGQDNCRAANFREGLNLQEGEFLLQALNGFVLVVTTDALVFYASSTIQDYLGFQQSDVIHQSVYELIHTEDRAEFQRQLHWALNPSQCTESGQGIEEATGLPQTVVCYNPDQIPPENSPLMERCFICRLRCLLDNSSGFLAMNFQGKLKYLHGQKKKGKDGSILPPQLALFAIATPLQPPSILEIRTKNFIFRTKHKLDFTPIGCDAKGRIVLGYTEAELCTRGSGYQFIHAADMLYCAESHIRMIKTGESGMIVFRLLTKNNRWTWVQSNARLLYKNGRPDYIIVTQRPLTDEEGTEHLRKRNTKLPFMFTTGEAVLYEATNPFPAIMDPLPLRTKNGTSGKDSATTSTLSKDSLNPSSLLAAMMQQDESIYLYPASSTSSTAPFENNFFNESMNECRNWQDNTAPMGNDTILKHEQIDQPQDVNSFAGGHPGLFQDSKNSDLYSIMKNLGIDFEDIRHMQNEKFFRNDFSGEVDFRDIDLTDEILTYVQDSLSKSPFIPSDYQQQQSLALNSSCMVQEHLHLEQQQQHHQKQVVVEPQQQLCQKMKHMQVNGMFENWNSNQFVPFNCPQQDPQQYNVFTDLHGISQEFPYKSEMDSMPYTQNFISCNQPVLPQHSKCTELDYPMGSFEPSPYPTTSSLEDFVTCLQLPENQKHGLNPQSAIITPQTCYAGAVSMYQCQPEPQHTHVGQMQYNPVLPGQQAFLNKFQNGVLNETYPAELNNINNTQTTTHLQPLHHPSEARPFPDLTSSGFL
Method in brief: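 Luminescence read-out: ONE-Glo reagent, 30 min at room temperature, in HG2L7.5c1 HepG2 reporter cells treated 24 h at 37C. Viability was measured beforehand by CellTiter-Fluor fluorescence after 30 min at 37C.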

[3] = qHTS assay to identify small molecule that activate the aryl hydrocarbon receptor (AhR) signaling pathway - cell viability counter screen (AID 743086); conditions: HepG2-AhR-luc viability, CellTiter-Fluor, 24 h; series mostly up to 70.3 µM; also: nearly all actives have a fitted effect of over 45% in size; also: potency is read from the fitted curve at half-maximal effect
Method in brief: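 HepG2-AhR-luc (HG2L7.5c1) cells, 4000/well, were preincubated 5 h at 37C, exposed to compound in qHTS format for 24 hr at 37C, then given CellTiter-Fluor for 30 min; viability was read as fluorescence in the reporter wells.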

[4] = target: Peroxisome proliferator-activated receptor gamma (Homo sapiens) (UniProt P37231); assay: qHTS assay to identify small molecule agonists of the peroxisome proliferator-activated receptor gamma (PPARg) signaling pathway (AID 743094; active = well fitted activation curve with a large enough effect in the signal ratio in the repeat runs, not every such curve was filed as active; the % refers to the signal ratio); conditions: HEK293H PPARg-UAS-bla, beta-lactamase FRET ratio, 17 h; series mostly up to 57 µM
Peroxisome proliferator-activated receptor gamma (Homo sapiens), sequence (P37231 whole entry, looked up): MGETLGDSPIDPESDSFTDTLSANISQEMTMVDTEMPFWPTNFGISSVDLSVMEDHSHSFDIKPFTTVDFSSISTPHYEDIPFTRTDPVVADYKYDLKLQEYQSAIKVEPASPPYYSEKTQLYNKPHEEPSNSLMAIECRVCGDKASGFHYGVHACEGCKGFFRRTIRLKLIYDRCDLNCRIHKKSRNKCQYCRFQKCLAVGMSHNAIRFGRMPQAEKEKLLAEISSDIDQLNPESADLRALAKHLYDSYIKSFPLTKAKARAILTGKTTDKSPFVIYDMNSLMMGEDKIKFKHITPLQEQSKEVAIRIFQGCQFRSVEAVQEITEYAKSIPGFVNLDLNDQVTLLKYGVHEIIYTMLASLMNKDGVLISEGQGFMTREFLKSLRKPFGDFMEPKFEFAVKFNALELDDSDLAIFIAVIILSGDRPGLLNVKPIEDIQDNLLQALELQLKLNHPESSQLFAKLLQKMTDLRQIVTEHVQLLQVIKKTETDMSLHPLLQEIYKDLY
Method in brief: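 Cell-based bla reporter, HEK293H background, PPARg-driven UAS. Pre-incubation 5 h, 37C, 5% CO2. Compound 17 h, 37C. Substrate 1 h RT; fluorescence.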

[5] = qHTS assay to identify small molecule antagonists of the peroxisome proliferator-activated receptor gamma (PPARg) signaling pathway - cell viability counter screen (AID 743194); conditions: PPARg-bla HEK293H viability, CellTiter-Glo luminescence, 17 h, co-treated with 50 nM rosiglitazone; series mostly up to 62.6 µM; also: nearly all actives have a fitted effect of over 55% in size; also: potency is read from the fitted curve at half-maximal effect
Method in brief: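 PPARg-UAS-bla HEK293H cells were plated, rested 5 h at 37 C, then treated with compounds plus rosiglitazone (50 nM final) for 17 h at 37 C; viability was then read by CellTiter-Glo luminescence after 30 min at room temperature.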

[6] = qHTS assay for small molecule agonists of the antioxidant response element (ARE) signaling pathway - cell viability counter screen (AID 743203; calls by dose curve; also: nearly all actives have a fitted effect of over 55% in size; also: potency is read from the fitted curve at half-maximal effect); conditions: ARE-bla HepG2 viability, CellTiter-Glo luminescence, 16 h; series mostly up to 73.3 µM
Method in brief: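 Measured in the same wells as the beta-lactamase ARE reporter, this read-out is CellTiter-Glo luminescence from HepG2 ARE-bla cells given compounds for 16 hrs.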

[7] = qHTS assay for small molecule activators of the heat shock response signaling pathway - cell viability counter screen (AID 743209); conditions: HSE-bla HeLa viability, CellTiter-Glo luminescence, 5 h; series mostly up to 62.6 µM; also: nearly all actives have a fitted effect of over 50% in size; also: potency is read from the fitted curve at half-maximal effect
Method in brief: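 Same-well multiplex: after 2.5 h room-temperature incubation with LiveBLAzer B/G substrate and fluorescence reading, CellTiter-Glo reagent was added to HSE-bla HeLa cells that had received compound for 5 h at 37 C; luminescence read after 30 min.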

[8] = qHTS assay for small molecule agonists of the antioxidant response element (ARE) signaling pathway (AID 743202; active = well fitted activation curve with a large enough effect in the signal ratio in the repeat runs, not every such curve was filed as active; the % refers to the signal ratio); conditions: HepG2 ARE-bla reporter, beta-lactamase FRET, 16 h; series mostly up to 73.3 µM
Method in brief: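 Steps: seed ARE-bla HepG2 cells (2,000/well); incubate 5 h at 37 C; add compounds by pin tool; incubate 16 h at 37 C; add FRET substrate; read fluorescence after 2 h at RT.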

[9] = qHTS assay for small molecule activators of the heat shock response signaling pathway (AID 743210; active = well fitted activation curve with a large enough effect in the signal ratio in the repeat runs, with a control signal flat, not every such curve was filed as active; the % refers to the signal ratio;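 also: HeLa cells with beta-lactamase reporter driven by heat shock elements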); conditions: HeLa HSE-bla reporter, beta-lactamase ratio, 5 h; series mostly up to 62.6 µM
Method in brief: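 Activation of heat shock element-controlled beta-lactamase expression is measured in HeLa cells by LiveBLAzer FRET fluorescence, with compound exposure lasting 5 h at 37 C and substrate loading 2.5 h at room temperature.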

[10] = target: Peroxisome proliferator-activated receptor gamma (Homo sapiens) (UniProt P37231); assay: qHTS assay to identify small molecule antagonists of the peroxisome proliferator-activated receptor gamma (PPARg) signaling pathway (AID 743191; calls by dose curve; also: nearly all actives have a fitted effect of over 30% in size); conditions: HEK293H PPARg-UAS-bla, beta-lactamase ratio, antagonist, 17 h; series mostly up to 62.6 µM
Method in brief: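 GeneBLAzer PPARg UAS-bla HEK293H cells carrying a UAS-driven beta-lactamase reporter were plated at 3000 cells/well, preincubated 5 h at 37C, then given compound for 17 h at 37C; LiveBLAzer B/G FRET substrate was read after 1 h at room temperature.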

Measured: Potency

N=C(N)n1cccn1
inactive: [1] | [2] | [3] | [4]

CC(C)c1ncc([N+](=O)[O-])n1C
inactive: [1] | [2] | [3] | [4]

C=CC[N+]1([C@H]2C[C@H]3[C@@H]4CC[C@H]5C[C@H](O)[C@@H](N6CCOCC6)C[C@]5(C)[C@H]4CC[C@]3(C)[C@H]2OC(C)=O)CCCC1
inactive: [1] | [2] | [3] | [4]

Cc1cn([C@H]2C[C@H](O)[C@@H](CO)O2)c(=O)[nH]c1=O
inactive: [1] | [2] | [3] | [4]

NC[C@@H]1CC[C@@H](N)[C@@H](O[C@H]2[C@H](O)[C@@H](O[C@H]3O[C@H](CO)[C@@H](O)[C@H](N)[C@H]3O)[C@H](N)C[C@@H]2N)O1
inactive: [1] | [2] | [3] | [4]

CNCC(=O)N[C@@H](CCCN=C(N)N)C(=O)N[C@H](C(=O)N[C@@H](Cc1ccc(O)cc1)C(=O)N[C@H](C(=O)N[C@@H](Cc1cnc[nH]1)C(=O)N1CCC[C@H]1C(=O)N[C@@H](C)C(=O)O)C(C)C)C(C)C
inactive: [1] | [2] | [3] | [4]

O=S(=O)(O)CC(S)CS (stereo unspecified)
inactive: [1] | [2] | [3] | [4]

FC(F)(F)COCC(F)(F)F
inactive: [1] | [2] | [3] | [4]

O=C(O)c1cc(=O)c2c3nc4ccccc4oc-3cc(=O)c2[nH]1
inactive: [1] | [3] | [4]
active: [2] 4.22 µM

Cc1c(N)nc([C@H](CC(N)=O)NC[C@H](N)C(N)=O)nc1C(=O)N[C@H](C(=O)N[C@H](C)[C@@H](O)[C@H](C)C(=O)N[C@H](C(=O)NCCc1nc(-c2nc(C(=O)NCCCCN=C(N)N)cs2)cs1)[C@@H](C)O)[C@@H](O[C@@H]1O[C@@H](CO)[C@@H](O)[C@H](O)[C@@H]1O[C@H]1O[C@H](CO)[C@@H](O)[C@H](OC(N)=O)[C@@H]1O)c1cnc[nH]1
inactive: [1] | [2] | [3] | [4]

O=C(CCCN1CCN2CCCC2C1)c1ccc(F)cc1 (stereo unspecified)
inactive: [1] | [2] | [3] | [4]

CC[C@H]1OC(=O)C[C@@H](O)[C@H](C)[C@@H](O[C@@H]2O[C@H](C)[C@@H](O)[C@H](N(C)C)[C@H]2O)[C@@H](CCN2C[C@H](C)C[C@H](C)C2)C[C@@H](C)C(=O)/C=C/C(C)=C/[C@@H]1CO[C@@H]1O[C@H](C)[C@@H](O)[C@@H](OC)[C@H]1OC
inactive: [1] | [2] | [3] | [4]

CSCCC(N)C(=O)O (stereo unspecified)
inactive: [1] | [2] | [3] | [4]

CCCCCCCCCCCCCC(=O)OCC(COP(=O)([O-])OCC[N+](C)(C)C)OC(=O)CCCCCCCCCCCCC (stereo unspecified)
inactive: [1] | [2] | [3] | [4]

NC[C@H]1O[C@H](O[C@H]2[C@H](O)[C@@H](O[C@H]3O[C@H](CO)[C@@H](O)[C@H](N)[C@H]3O)[C@H](N)C[C@@H]2N)[C@H](N)C[C@@H]1O
inactive: [1] | [2] | [3] | [4]

C=CC1=C(C(=O)O)N2C(=O)[C@@H](NC(=O)/C(=N/OCC(=O)O)c3csc(N)n3)[C@H]2SC1 (stereo in doubt)
inactive: [1] | [2] | [3] | [4]

CC(C)C[C@@H](NC(=O)[C@@H](O)[C@H](N)Cc1ccccc1)C(=O)O
active: [1] 0.75 µM | [3] 0.376 µM
inactive: [2] | [4]

O=C1c2ccccc2CN2C(=O)c3ccccc3CN12
inactive: [1] | [2] | [3] | [4]

CCCCCCOC(=O)c1cccnc1
inactive: [1] | [2] | [3] | [4]

O=P(O)(O)CP(=O)(O)O
inactive: [1] | [2] | [3] | [4]

NC(=O)[C@@H]1CCCN1C(=O)[C@H](Cc1cnc[nH]1)NC(=O)[C@@H]1CCC(=O)N1
inactive: [1] | [2] | [3] | [4]

NCC1CCC(C(=O)O)CC1 (stereo unspecified)
inactive: [1] | [2] | [3] | [4]

C=C1[C@@H]2CC[C@@H](C2)C1(C)C
inactive: [1] | [2] | [3] | [4]

Cc1cnc(C(=O)O)c[n+]1[O-]
inactive: [1] | [2] | [3] | [4]

COc1ccc(/C=C/C(=O)Nc2ccccc2C(=O)O)cc1OC
active: [2] 3.35 µM
inactive: [1] | [3] | [4]

C=C1C(CCl)(CCl)C2(Cl)C(Cl)C(Cl)C1(Cl)C2(Cl)Cl (stereo unspecified)
inactive: [2] | [3]
active: [1] 53.8 µM | [5] 54.3 µM | [6] 60.4 µM | [7] 54.3 µM

CCOc1ccc([N+](=O)[O-])cc1
inactive: [2] | [3]
active: [1] 55.3 µM | [7] 44.3 µM

CN(C)CCOc1ccc(/C(=C(/CCCl)c2ccccc2)c2ccccc2)cc1
active: [1] 45.5 µM | [5] 25.8 µM | [6] 16.1 µM | [7] 28.9 µM
inactive and 40.5 µM (active): [3]
inactive: [2] | [4]

CN(C)CCC(O)(c1ccccc1)c1ccccc1Cl (stereo unspecified)
inactive: [1] | [2] | [4]

CN[C@H](CC(C)C)C(=O)N[C@H]1C(=O)N[C@@H](CC(N)=O)C(=O)N[C@H]2C(=O)N[C@H]3C(=O)N[C@H](C(=O)N[C@@H](C(=O)O)c4cc(O)cc(O)c4-c4cc3ccc4O)[C@H](O)c3ccc(c(Cl)c3)Oc3cc2cc(c3O[C@@H]2O[C@H](CO)[C@@H](O)[C@H](O)[C@H]2O[C@H]2C[C@](C)(N)C(O)[C@H](C)O2)Oc2ccc(cc2Cl)[C@H]1O (stereo partly specified)
inactive: [1] | [2] | [3] | [4]

CCCCCCCCCCCCCCCCCCNC(=O)OC1CCN(C(=O)OC[C@H](COC(=O)N(Cc2cccc[n+]2CC)C(=O)c2ccccc2OC)OC)CC1
active: [1] 29.8 µM | [6] 26.6 µM | [7] 23.7 µM
inactive: [2]

CN(C/C=C/c1ccccc1)Cc1cccc2ccccc12
not listed: [10]
inactive: all other assays above

O=C1OC(=O)c2cc(-c3ccc4c(c3)C(=O)OC4=O)ccc21
not listed: [7] | [8] | [9]
inactive: all other assays above

CCN1CCCC1CNC(=O)c1cc(S(=O)(=O)CC)ccc1OC (stereo unspecified)
inactive: [1] | [2] | [3] | [4]

Cc1ccc(Cl)c(N)c1Cl
not listed: [8] | [9]
inactive: all other assays above

From PubChem BioAssay (Tox21)
